# Laboratory results published in the supplement of paper PMC10720658.
# ± gives the standard deviation of the averaged measurements.
# Tested on: AEK1 (Tb927.3.2440)
# Assay: percent reduction in TR-FRET probe signal relative to DMSO control; higher = stronger displacement of ATP-site probe (binding)
# Details: 1 µM; incubation time 1 h
row,SMILES,percent reduction in TR-FRET probe signal [%]
1,Cc1cnc(Nc2ccc(OCCN3CCCC3)cc2)nc1Nc1cccc(S(=O)(=O)NC(C)(C)C)c1,31.6 ± 15
2,COc1ccc(-c2ccc3c(N4CCOC[C@@H]4C)nc(N4CCOC[C@@H]4C)nc3n2)cc1CO,-7.43 ± 5.2
3,Cc1cnc(Nc2ccc(F)cc2Cl)nc1-c1c[nH]c(C(=O)N[C@H](CO)c2cccc(Cl)c2)c1,9.02 ± 15
